According to PubChem BioAssay (EPA / NIEHS):
The source made the active and inactive calls. The calls were made as follows: active = hit-call score of the fitted dose curve at least 0.9, where 1 is the maximum; inconclusive = response in the unintended direction; inactive = score below 0.9.

Assay: Tanguay_ZF_120hpf_MORT_legacy: (Legacy) Oregon State University Tanguay Lab 120 Hour Post-fertilization zebrafish Assay for Mortality (AID 2283633)
Experimental: Tanguay_ZF_120hpf_legacy is a whole embryo, multiplexed endpoint assay using zebrafish larvae exposed for 120 hours post fertilization on a 96-well plate.Tanguay_ZF_120hpf_MORT_legacy is one of one assay component(s) measured or calculated from the Tanguay_ZF_120hpf_legacy assay. It is designed to make measurements of embryonic mortality as detected with brightfield microscopy of developing zebrafish embryos.Data from the assay component Tanguay_ZF_120hpf_MORT_legacy was analyzed into 1 assay endpoints. This assay endpoint, Tanguay_ZF_120hpf_MORT_legacy, was analyzed in the positive analysis fitting direction relative to DMSO as the negative control and baseline of activity. Using a type of viability reporter, gain-of-signal activity can be used to understand changes in developmentals as they relate to the whole embryo. To generalize the intended target to other relatable targets, this assay endpoint is annotated to the embryonic mortality intended target family, where the subfamily is embryonic mortality.
Zebrafish husbandry: Tropical 5D wild-type adult zebrafish were housed in at an approximate density of 1000 per 100 gallon tank at the Sinnhuber Aquatic Research Laboratory, Oregon State University, Corvallis, OR. Each tank was kept at standard laboratory conditions of 28C on a 14-h light/10-h dark photoperiod in fish water consisting of reverse osmosis water supplemented with a commercially available salt (Instant Ocean). Spawning funnels were placed into the tanks the night prior, and embryos were collected and staged. To increase bioavailability, the chorion was enzymatically removed using pronase (63.6mg/ml, >/= 3.5U/mg, Sigma-Aldrich: P5147) at 4 hours post fertilization (hpf) using a custom automated dechorionator.Chemical exposures: Six hpf dechorionated embryos were placed 1 embryo per well in a 96-well plate prefilled with 90 ul of EM using automated embryo placement systems (AEPS). Ten microliters of each row of dilution plate 2 was added to 2 exposure plates. The final DMSO concentration used was 0.64% (vol/vol). Thirty-two embryos were also exposed to 5uM trimethyltin chloride (positive control). Plates were sealed to prevent evaporation and foil covered to reduce light exposure and kept in a 28C incubator. Embryos were statically exposed until 120 hpf. At 24 hpf, embryos were assessed for photomotor response using a custom photomotor response analysis tool (PRAT) and for developmental toxicity endpoints (MO24: mortality at 24 hpf, DP: developmental progression, SM: spontaneous movement, and NC: notochord distortion). At 120 hpf, locomotor activity was measured using Viewpoint Zebralab and assessed for 18 endpoints. Zebrafish acquisition and analysis program (ZAAP), a custom program designed to inventory, acquire, and manage zebrafish data, was used to collect developmental endpoints as either present or absent (i.e., binary responses were recorded). If mortality occurred for an embryo (at either 24 or 120 hpf), the non-mortality endpoints were not measured.

With `CN1C(=O)N(c2ccccc2Br)Cc2cnc(Nc3ccc4c(c3)OCC(CO)O4)nc21` (stereo not given) as the molecule, how does the outcome read?
The outcome was “inactive”.

With `CCCCCCCCCC(=O)O` as the molecule, how does the outcome read?
The outcome was “inactive”.

With `CC[C@H](NC(=O)c1cc(F)ccc1NS(=O)(=O)c1cccc2cccnc12)c1ccccc1` as the molecule, how does the outcome read?
Its outcome is “inactive”.

With `O=C1O[C@H]([C@@H](O)CO)C(O)=C1O` as the molecule, how does the outcome read?
The outcome was “inactive”.

With `CC(C)(O)c1ccc(CNC(=O)c2cccnc2Oc2ccc3nonc3c2)cc1` as the molecule, how does the outcome read?
The outcome was “inactive”.

Which outcome does the source give for `COc1ccc2cc(S(=O)(=O)N[C@H](CC(=O)N[C@H](Cc3ccc(CN4[C@H](C)CCC[C@@H]4C)cc3)C(=O)N(C)C(C)C)c3ccc4c(c3)OCO4)ccc2c1` here?
The outcome was “inactive”.

Which outcome does the source give for `CCO[Si](CCCNC(N)=O)(OCC)OCC` here?
Its outcome is “inactive”.

Which AC50 does the source give for `CC(C)(C)c1csc(-c2cc3cc(OCc4ccccc4CC(=O)O)ccc3o2)n1` here?
Its AC50 is 25.9 µM (active).

Which outcome does the source give for `CCCCCCCC[Si](OCC)(OCC)OCC` here?
The outcome was “inactive”.

For `CCN(Cc1cccnc1)C(=O)c1cccc(Cl)c1[C@]1(C)C(=O)N(Cc2ccc(OC)cc2OC)c2ccc(Cl)cc21`, which AC50 is on record?
Its AC50 is 6.06 µM (active).

Which outcome does the source give for `O=c1[nH]sc2ccccc12` here?
Its outcome is “inactive”.

For `Cc1cc2c(cc1C(F)(F)F)N(C(=O)Nc1ccc(Oc3cccnc3C)nc1)CC2`, which outcome is on record?
The outcome was “inactive”.

For `Cc1c2ccccc2c(C)c2c1ccc1ccccc12`, which outcome is on record?
The outcome was “inactive”.

For `O=C(O)c1ccccc1-n1cc(C(=O)O)c(=O)c2cc(Nc3c(F)cc(F)cc3Cl)c(Cl)cc21`, which outcome is on record?
The outcome was “inactive”.

With `C[C@]12CC[C@@H]3c4ccc(O)cc4CC[C@H]3[C@@H]1CC[C@H]2O` as the molecule, how does the outcome read?
The outcome was “inactive”.

With `CO[C@H]1/C=C/O[C@@]2(C)Oc3c(C)c(O)c4c(O)c(c(/C=N/N5CCN(C)CC5)c(O)c4c3C2=O)NC(=O)/C(C)=C\C=C\[C@H](C)[C@H](O)[C@@H](C)[C@@H](O)[C@@H](C)[C@H](OC(C)=O)[C@@H]1C` as the molecule, how does the outcome read?
Its outcome is “inactive”.

For `Oc1ccccc1`, which outcome is on record?
The outcome was “inactive”.

With `CN(C)c1ccc(C(=C2C=CC(=[N+](C)C)C=C2)c2ccc(N(C)C)cc2)cc1` as the molecule, how does the AC50 read?
The AC50 was 0.577 µM (active).

For `Cc1cn([C@H]2C[C@H](N=[N+]=[N-])[C@@H](CO)O2)c(=O)[nH]c1=O`, which outcome is on record?
The outcome was “inactive”.

With `CCCCOC(=O)c1ccc(O)cc1` as the molecule, how does the outcome read?
The outcome was “inactive”.

Which AC50 does the source give for `NCc1cccc(C2CCN(C(=O)c3ccc(C#Cc4ccccc4F)o3)CC2)c1` here?
Its AC50 is 12 µM (active).

For `Cc1cc(F)ccc1-c1cc(N2CC[C@@H](O)[C@H]2CO)ncc1N(C)C(=O)C(C)(C)c1cc(C(F)(F)F)cc(C(F)(F)F)c1`, which outcome is on record?
The outcome was “inactive”.

For `Cc1ccc(C(C)C)cc1`, which outcome is on record?
The outcome was “inactive”.

For `Cc1ncc(CO)c(CO)c1O`, which outcome is on record?
Its outcome is “inactive”.

Which outcome does the source give for `NC(=O)c1nc(-c2cccc(-c3cc(F)ccc3OCC(F)(F)C(F)(F)F)c2)n[nH]1` here?
The outcome was “inactive”.

For `Cc1occc1C(=O)Nc1ccc(C(=O)N2CCC(F)(F)/C(=C\C(=O)N3CCC(N4CCCCC4)CC3)c3ccccc32)cc1`, which outcome is on record?
Its outcome is “inactive”.

With `CCCOC(=O)c1cc(O)c(O)c(O)c1` as the molecule, how does the outcome read?
Its outcome is “inactive”.

With `CCCCOC(=O)CC(CC(=O)OCCCC)(OC(C)=O)C(=O)OCCCC` as the molecule, how does the outcome read?
The outcome was “inactive”.

For `c1ccc(C[n+]2cccc3ccccc32)cc1`, which outcome is on record?
The outcome was “inactive”.

For `O=C(O)Cc1cc(I)c(Oc2ccc(O)c(I)c2)c(I)c1`, which outcome is on record?
The outcome was “inactive”.

For `O=C(OCCCCCCOC(=O)c1ccccc1)c1ccccc1`, which outcome is on record?
The outcome was “inactive”.

With `CC1(C)NC(=O)N(c2ccc([N+](=O)[O-])c(C(F)(F)F)c2)C1=O` as the molecule, how does the outcome read?
Its outcome is “inactive”.

Which outcome does the source give for `Cc1ccc2oc(CN(Cc3ccccc3)C(=O)Nc3c(F)cc(F)cc3F)c(-c3ccc(Cl)cc3)c2c1` here?
The outcome was “inactive”.

Which outcome does the source give for `C[C@]12CC[C@@H]3c4ccc(O)cc4CC[C@H]3[C@@H]1CCC2=O` here?
The outcome was “inactive”.

With `CC[C@@H]1C[C@H](N(Cc2cc(C(F)(F)F)cc(C(F)(F)F)c2)C(C)=O)c2cc(C(F)(F)F)ccc2N1C(=O)OC(C)C` as the molecule, how does the outcome read?
Its outcome is “inactive”.

For `CCCCCc1ccc(N)cc1`, which outcome is on record?
The outcome was “inactive”.

For `CCN(CC)C(=O)c1cc(S(=O)(=O)Cc2ccccc2)c(N2CCC(c3ccccc3)CC2)cc1N(CC)CCN(C)C`, which AC50 is on record?
The AC50 was 11.7 µM (active).

Which outcome does the source give for `CN1C(=O)CC[C@H]1c1cccnc1` here?
The outcome was “inactive”.

For `CCCCCCCCCCCO`, which outcome is on record?
Its outcome is “inactive”.

Which outcome does the source give for `O=c1ccc2ccccc2o1` here?
The outcome was “inactive”.
